Data: the supplement of paper PMC11732987, “Enantioselective OTUD7B fragment discovery through chemoproteomics screening and high-throughput optimisation” (Communications Chemistry, 2025)

How the values were obtained:
Assay in all cases: log2 ratio of Biotin-Ahx-Ub-VS probe labelling (fragment/DMSO); higher = less target engagement (more negative = stronger competition), active = hit call of the paper (q ≤ 0.05, log2 ratio ≤ -1)
Conditions in all cases: compound concentration: 200 uM; treatment time: 3 h
OTUD6B = target: T1, OTUD6B (UniProt Q8N6M0)
T1 sequence (whole entry): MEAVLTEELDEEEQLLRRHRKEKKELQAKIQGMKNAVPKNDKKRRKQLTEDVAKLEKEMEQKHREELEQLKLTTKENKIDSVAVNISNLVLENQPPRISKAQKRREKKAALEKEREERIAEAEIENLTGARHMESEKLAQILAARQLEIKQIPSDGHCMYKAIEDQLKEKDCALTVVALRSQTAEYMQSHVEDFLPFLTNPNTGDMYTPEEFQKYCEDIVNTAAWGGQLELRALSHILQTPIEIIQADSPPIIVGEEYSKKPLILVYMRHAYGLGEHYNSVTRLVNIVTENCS
Summary of the method: (§1)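 The table lists average log2 ratios of fragment over vehicle, from an unpaired t-test on global-median-normalised Spectronaut label-free quantities. Proteins with ≥2 unique peptides were used. Samples were HEK293T lysate (495 µg) treated in triplicate with fragment at 200 µM or vehicle for 3 h, then with Biotin-Ahx-Ub-VS (0.5 µM final) for 1 h, with labelled DUBs NeutrAvidin-enriched and run by diaPASEF LC-MS/MS.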

OTUD7B = target: T2, OTUD7B (UniProt Q6GQQ9)
T2 sequence (whole entry): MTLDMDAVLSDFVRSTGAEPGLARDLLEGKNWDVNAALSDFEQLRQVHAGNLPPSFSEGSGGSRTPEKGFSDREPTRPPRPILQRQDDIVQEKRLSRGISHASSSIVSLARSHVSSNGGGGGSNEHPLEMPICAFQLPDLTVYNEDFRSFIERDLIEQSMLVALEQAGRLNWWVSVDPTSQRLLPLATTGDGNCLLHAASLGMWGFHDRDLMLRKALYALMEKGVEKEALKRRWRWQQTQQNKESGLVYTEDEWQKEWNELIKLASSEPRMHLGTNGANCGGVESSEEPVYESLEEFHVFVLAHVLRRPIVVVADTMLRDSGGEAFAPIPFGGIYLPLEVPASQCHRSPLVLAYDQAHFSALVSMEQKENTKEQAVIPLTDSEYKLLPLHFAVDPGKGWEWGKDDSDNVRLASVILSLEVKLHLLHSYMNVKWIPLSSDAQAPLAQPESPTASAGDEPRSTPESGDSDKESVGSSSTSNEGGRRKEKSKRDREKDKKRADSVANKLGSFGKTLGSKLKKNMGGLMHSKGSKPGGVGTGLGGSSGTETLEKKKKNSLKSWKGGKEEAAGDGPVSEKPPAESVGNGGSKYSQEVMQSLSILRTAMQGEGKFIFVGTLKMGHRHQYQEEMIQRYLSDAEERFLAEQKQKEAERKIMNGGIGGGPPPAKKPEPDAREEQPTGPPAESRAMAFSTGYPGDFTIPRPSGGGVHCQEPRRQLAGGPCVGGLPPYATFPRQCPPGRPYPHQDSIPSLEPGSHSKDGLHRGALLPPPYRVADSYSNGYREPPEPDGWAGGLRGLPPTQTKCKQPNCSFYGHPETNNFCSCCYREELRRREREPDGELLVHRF
Summary of the method: as §1

PRPF8 = PRPF8 (UniProt Q6P2Q9)
Summary of the method: as §1

PSMD7 = target: T3, PSMD7 (UniProt P51665)
T3 sequence (whole entry): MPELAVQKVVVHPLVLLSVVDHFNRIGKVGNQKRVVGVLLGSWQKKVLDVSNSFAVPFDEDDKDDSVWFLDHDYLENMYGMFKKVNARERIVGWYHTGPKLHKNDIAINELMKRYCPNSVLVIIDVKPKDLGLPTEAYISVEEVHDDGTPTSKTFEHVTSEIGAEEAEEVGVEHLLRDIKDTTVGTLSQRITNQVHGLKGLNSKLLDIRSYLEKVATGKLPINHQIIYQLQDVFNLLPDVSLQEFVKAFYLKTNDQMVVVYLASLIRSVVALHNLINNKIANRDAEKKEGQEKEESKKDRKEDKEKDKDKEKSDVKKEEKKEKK
Summary of the method: as §1

UCHL1 = UCHL1 (UniProt P09936)
Sequence of UCHL1 (P09936 whole entry, looked up): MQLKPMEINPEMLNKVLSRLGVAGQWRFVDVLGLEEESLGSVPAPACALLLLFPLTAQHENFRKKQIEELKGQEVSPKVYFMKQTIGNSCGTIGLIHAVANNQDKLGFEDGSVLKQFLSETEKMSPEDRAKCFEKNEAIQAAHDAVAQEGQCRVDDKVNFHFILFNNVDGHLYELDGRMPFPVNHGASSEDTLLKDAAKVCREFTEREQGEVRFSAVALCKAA
Summary of the method: as §1

UCHL3 = target: T4, UCHL3 (UniProt P15374)
T4 sequence (whole entry): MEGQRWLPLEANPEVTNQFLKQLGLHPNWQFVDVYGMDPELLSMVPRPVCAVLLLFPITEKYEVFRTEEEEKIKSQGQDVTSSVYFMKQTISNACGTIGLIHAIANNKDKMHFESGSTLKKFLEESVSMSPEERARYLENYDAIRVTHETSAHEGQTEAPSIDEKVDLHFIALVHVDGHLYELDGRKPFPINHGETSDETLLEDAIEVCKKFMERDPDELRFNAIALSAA
Summary of the method: as §1

UCHL5 = target: T5, UCHL5 (UniProt Q9Y5K5)
T5 sequence (whole entry): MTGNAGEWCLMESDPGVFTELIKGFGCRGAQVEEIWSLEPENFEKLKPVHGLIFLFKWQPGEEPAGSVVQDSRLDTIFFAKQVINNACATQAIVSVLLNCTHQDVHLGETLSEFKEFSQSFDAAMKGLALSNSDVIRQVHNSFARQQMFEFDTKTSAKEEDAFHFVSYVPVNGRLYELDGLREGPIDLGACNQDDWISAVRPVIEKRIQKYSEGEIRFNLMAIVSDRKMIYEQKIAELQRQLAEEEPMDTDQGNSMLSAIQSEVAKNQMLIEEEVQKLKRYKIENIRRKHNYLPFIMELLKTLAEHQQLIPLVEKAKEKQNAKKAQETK
Summary of the method: as §1

USP10 = USP10 (UniProt Q14694)
Sequence of USP10 (Q14694 whole entry): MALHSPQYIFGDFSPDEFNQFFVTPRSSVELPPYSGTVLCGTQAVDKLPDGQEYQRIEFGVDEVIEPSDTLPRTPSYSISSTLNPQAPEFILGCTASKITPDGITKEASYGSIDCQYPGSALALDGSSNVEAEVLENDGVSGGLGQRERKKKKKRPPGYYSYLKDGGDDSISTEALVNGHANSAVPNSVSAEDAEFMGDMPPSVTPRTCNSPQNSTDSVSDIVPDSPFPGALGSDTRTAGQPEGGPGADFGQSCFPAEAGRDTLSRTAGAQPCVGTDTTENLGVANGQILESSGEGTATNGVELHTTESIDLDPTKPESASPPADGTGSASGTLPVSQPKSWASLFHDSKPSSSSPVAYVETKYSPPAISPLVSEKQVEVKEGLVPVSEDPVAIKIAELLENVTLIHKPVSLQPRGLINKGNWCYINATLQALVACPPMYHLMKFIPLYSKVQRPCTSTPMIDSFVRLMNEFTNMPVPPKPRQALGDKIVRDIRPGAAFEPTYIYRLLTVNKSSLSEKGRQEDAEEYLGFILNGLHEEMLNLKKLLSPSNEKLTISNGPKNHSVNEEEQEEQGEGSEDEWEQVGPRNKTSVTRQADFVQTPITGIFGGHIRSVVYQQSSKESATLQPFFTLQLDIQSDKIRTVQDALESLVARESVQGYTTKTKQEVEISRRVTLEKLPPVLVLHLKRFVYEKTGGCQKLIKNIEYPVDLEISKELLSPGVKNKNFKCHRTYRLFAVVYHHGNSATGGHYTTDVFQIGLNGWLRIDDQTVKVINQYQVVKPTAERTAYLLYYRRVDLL
Summary of the method: as §1

USP15 = target: T6, USP15 (UniProt Q9Y4E8)
T6 sequence (whole entry): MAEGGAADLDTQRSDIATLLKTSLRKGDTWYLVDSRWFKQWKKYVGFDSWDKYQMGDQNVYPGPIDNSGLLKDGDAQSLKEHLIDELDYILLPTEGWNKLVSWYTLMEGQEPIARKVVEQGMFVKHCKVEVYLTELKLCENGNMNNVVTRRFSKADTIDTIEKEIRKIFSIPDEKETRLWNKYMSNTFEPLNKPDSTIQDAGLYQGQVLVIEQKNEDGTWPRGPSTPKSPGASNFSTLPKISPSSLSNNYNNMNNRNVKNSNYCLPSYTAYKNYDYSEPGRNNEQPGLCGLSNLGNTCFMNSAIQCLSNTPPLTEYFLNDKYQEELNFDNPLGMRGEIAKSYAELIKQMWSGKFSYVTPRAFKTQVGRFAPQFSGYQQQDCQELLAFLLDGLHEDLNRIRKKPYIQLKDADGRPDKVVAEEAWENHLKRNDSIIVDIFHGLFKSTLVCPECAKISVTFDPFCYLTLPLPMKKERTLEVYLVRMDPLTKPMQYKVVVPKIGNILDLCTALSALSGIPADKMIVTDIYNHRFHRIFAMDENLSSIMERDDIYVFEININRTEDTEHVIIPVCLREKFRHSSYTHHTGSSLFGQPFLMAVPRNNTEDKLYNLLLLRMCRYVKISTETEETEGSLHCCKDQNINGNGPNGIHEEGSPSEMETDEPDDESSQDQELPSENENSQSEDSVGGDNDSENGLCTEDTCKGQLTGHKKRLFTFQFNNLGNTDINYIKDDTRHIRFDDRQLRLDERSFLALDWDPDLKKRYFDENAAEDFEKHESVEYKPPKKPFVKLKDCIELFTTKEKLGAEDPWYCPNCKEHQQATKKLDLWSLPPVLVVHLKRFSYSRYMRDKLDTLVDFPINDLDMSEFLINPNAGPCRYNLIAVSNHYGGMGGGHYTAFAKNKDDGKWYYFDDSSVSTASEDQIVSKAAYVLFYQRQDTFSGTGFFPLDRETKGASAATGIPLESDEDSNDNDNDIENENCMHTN
Summary of the method: as §1

Measured: log2 ratio of Biotin-Ahx-Ub-VS probe labelling

Cc1cc(Cl)ccc1NC(=O)CCl
active: UCHL1 -1.46
inactive: OTUD6B -0.0452 | OTUD7B -0.649 | PRPF8 0.192 | PSMD7 0.0336 | UCHL3 0.0619 | UCHL5 -0.109 | USP10 -0.132 | USP15 -0.218
